The whole screen tested about 69,000 compounds, of which about 8,600 (12%) showed an effect of 50% or more. This excerpt belongs to a sample that is enriched for strong results.
Tested on: Plasmodium berghei
Experiment: Screen against P. berghei liver stage (PbLuc), transformed with Luciferase, at 10uM
Assay type: functional, HepG2
Details: tested at 10 uM

SMILES	INHIBITION [%]
CC(C)c1nc(CNC(=O)c2ccc(C(C)N3CCCCC3)o2)cs1 (configuration not stated)	42.2
CC1CN(CC(=O)Nc2ccncc2)CCN1Cc1nccn1C (configuration not stated)	8.9
Cc1nn(C)c(Cl)c1C(=O)NCC(c1ccsc1)N(C)C (configuration not stated)	36.4
O=C(CC1CCCC1)N1C[C@H](Oc2cccnc2)[C@H]2OCCC[C@H]21	-24.5
CCCN(C)S(=O)(=O)N1CCCC1c1ccco1 (configuration not stated)	10.47
COc1cc(C(=O)NS(=O)(=O)c2cccc(C#N)c2)cc(Cl)c1OC	-5.25
COc1cccc2c1OCC(NC(=O)NCc1cccs1)C2 (configuration not stated)	20.5
c1ccc(-c2nc3c(c(NCCn4cccc4)n2)CCNCC3)nc1	66.5
O=C(O)c1cn(CC2CCCN(c3cnc4ccccc4n3)C2)nn1 (configuration not stated)	6.24
CC(=O)NC1CCN(C(=O)Nc2ccc(SC(F)F)cc2)CC1	73.5
COc1ccc(C2CCCCCN2S(C)(=O)=O)cc1 (configuration not stated)	27.4
O=C1CN(C(=O)c2cccc(OCc3cscn3)c2)CCN1	61.5
COc1ccc(CN2CC(O)CN(C(=O)CC(C)C)CC2=O)cc1 (configuration not stated)	19.2
Cn1ccc(C(=O)NCCOc2ccc3c(c2)OCO3)cc1=O	-3.54
CCN(CC)Cc1ccc(C(=O)NC2CCc3cc(F)ccc32)o1 (configuration not stated)	9.91
COc1cccc(SCC(=O)N2CCC(N3CCCC(O)C3)CC2)c1 (configuration not stated)	64.9
OCCN1CCC(CNCc2ccccc2OC(F)(F)F)CC1	4.8
O=C(NCCO)C1CN(c2cncnc2)CCO1 (configuration not stated)	3.91
CC(C)(C)c1nnc(CN2CCOC(Cn3cccn3)C2)o1 (configuration not stated)	59.7
Cc1cccc(CNC(Cc2ccsc2)c2nc(C)c(C)s2)n1 (configuration not stated)	91.6
CCCN1CCc2nc(N3CCOCC3)nc(NC(C)C)c2C1	69.3
Cc1n[nH]cc1CNCC(O)c1ccc(F)c(F)c1 (configuration not stated)	1.24
O=C(N[C@@H]1CN(c2ncccn2)C[C@@H]2CCCO[C@@H]21)c1cccnc1	4.61
CCOC(=O)c1nc(CC(=O)Nc2ccccc2)no1	45.5
Cn1cc(CN2CCC(Cn3cc(-c4ccccc4)nn3)CC2)cn1	48.8
CN1CCCC1c1ccnc(-c2ccccn2)n1 (configuration not stated)	-5.8

SMILES	INHIBITION [%]
c1cc(-c2cncc(C3CCNCC3)n2)n[nH]1	35
CSCCCN1C[C@H](NC(=O)c2ccc(CO)cc2)[C@@H](C2CC2)C1	0.72
Cn1ccnc1CN1CC[C@H](O)[C@@H](n2ccc(=O)[nH]c2=O)CC1	22
CC(C)c1noc(C(C)S(=O)(=O)CC(=O)N2CCCC2)n1 (configuration not stated)	37.9
CCCn1nc(C)c(-c2cncn2CCN(C)C2CCCC2)c1C	-0.232
Cc1nc(C2CCCN2CC(=O)NCCOc2ccc(F)cc2)no1 (configuration not stated)	55.15
CN(Cc1ccncc1)C1COC2(CCN(Cc3ccco3)CC2)C1 (configuration not stated)	59
CCC[C@@H]1CN(C(=O)c2cc3ccccc3s2)C[C@H]1NS(C)(=O)=O	20.1
Cc1nc(-c2cnn(C)c2)nc2c1CN(C(=O)c1cccn1C)CC2	-6.46
Cc1cccc(-c2nc(CN3CCCC3Cn3cc(C)cn3)no2)c1 (configuration not stated)	83.2
CN(Cc1n[nH]c2c1CCC2)C(=O)c1cccc(CCC(C)(C)O)c1	68.5
OC1(CN2CCCC2)COCCN(c2ncnc3[nH]ccc23)C1 (configuration not stated)	19.3
CNC(=O)C1CN(c2ncccn2)CCN1Cc1ccccc1 (configuration not stated)	19.3
Cc1ccc(-n2c(O)cc(C)c(C#N)c2=O)c(C)c1	-8.66
CCOC1CCN(C(=O)c2ccc(-c3cccc(C)c3)[nH]c2=O)CC1	-16
Cc1nn(C)c(N(C)C)c1CNCc1ccc(OCC(N)=O)cc1	3.45
O=C(c1cccnc1)N1Cc2[nH]nc(COCCO)c2C1	40.8
CN1CCN2CCN(Cc3cc(=O)n4c5c(cccc35)CCC4)CC2C1 (configuration not stated)	13
Cn1cc(C(=O)NCC2CCN(C(=O)NC3CCCCC3)CC2)cn1	-3.7
O=C(Nc1ccc(CC(=O)N2CCSCC2)cc1)NC1CC1	53.8
CCN1CC[C@]2(CN(Cc3nccs3)C[C@H]2c2ccccc2)C1=O	13.7
CC[C@@H]1N(Cc2ccc(C)o2)CCC[C@]12CCC(=O)N2CCOC	29.3
COc1ccc(C(=O)NCCCn2ccnc2)c(OC)n1	26.6
Cc1ncsc1CCN(C)C(=O)CN1CCCCCC1=O	30.8
Cc1ccc(-c2nc(CN3CCCCC3Cn3cncn3)no2)cc1 (configuration not stated)	21.5
CCCN1CCC(c2nc3ccc(C)cn3n2)CC1	29.4

SMILES	INHIBITION [%]
Cc1nc(C2CCCN2Cc2nccn2CC(F)(F)F)no1 (configuration not stated)	21.6
Cc1[nH]ccc1C(=O)N[C@H]1CN(CCO)C[C@@H]1C1CC1	9.89
CS(=O)(=O)N[C@@H]1CCO[C@]2(CCN(C(=O)c3cnccn3)C2)C1	32.4
Cc1nc(CCNC2CCN(Cc3ccccc3)C2)sc1C (configuration not stated)	40.5
Cc1oncc1C(=O)N1CC[C@H]2[C@@H]1CCC(=O)N2c1cccnc1	18.3
CCn1cnnc1CNC(=O)N1CCC(OCc2ccccc2)CC1	23.4
CCCc1nc(CN2CCCC2c2cnn(C)c2)cs1 (configuration not stated)	-32
N#Cc1cccnc1NCc1cccnc1N1CCCCC1	51.7
O=C1N(Cc2ccc(Cl)cc2)CCC12CCCNC2 (configuration not stated)	3.81
Cc1noc(C(C)N(C)Cc2ccco2)n1 (configuration not stated)	-33.4
O=C(N1CCCC(n2cncn2)C1)C1(c2cccc(F)c2)CC1 (configuration not stated)	23.7
COc1ccc(CN2CCC3(CC2)CC(CC(=O)NC(C)C)CO3)cc1 (configuration not stated)	18.6
OC1(CNCCCN2CCCc3ccccc32)CNCCOC1 (configuration not stated)	45.9
CCN(CCCNCc1c(C)nn(C)c1N(C)C)S(C)(=O)=O	0.58
CC(C)c1cc(CN2CCC(N)CC2)no1	76.8
Cc1cc(NC(=O)NC(C)(C)c2nc(C)c(C)s2)no1	29.1
Cc1c(F)cccc1S(=O)(=O)NCC(C)(C)CC(C)O (configuration not stated)	-11.9
CCCNC(=O)Nc1cccc2c1CCN(S(C)(=O)=O)C2	-9.48
Cn1c(C2CCCCN2C(=O)CN2CCCC2=O)nc2ccccc21 (configuration not stated)	61.5
Cc1nccn1[C@@H]1CC[C@@H](NC(=O)Cn2c(C)nc3ccccc32)[C@H]1O	23.9
CC(C)NC(=O)N1CCCC(Cn2cc(-c3ccc(F)cc3)nn2)C1 (configuration not stated)	38.5
Cc1cc(Cc2ccc(S(=O)(=O)N3CCSCC3)cc2)c(=O)[nH]n1	13.2
COc1ccc(CNC(=O)NCCc2csc(C)n2)cn1	36.1
CN(C)Cc1cccc(-c2cccnc2C(=O)NCc2ccco2)c1	2.7
Cc1ccc(C2CCCCCN2Cc2cn(C)nc2C)s1 (configuration not stated)	27.6
